An excerpt weighted towards active compounds, which were near 4.6% of everything screened.
TRHR enhancer = TRH receptor (human) allosteric enhancement; P34981; TRHR cells, fluo-8 calcium fluorescence, EC20 TRH enhancement; enhancement, % at 2 µM; hit rate 0.66% among 360,000; in the data active = enhancement above about 30%; also: 0% is about no effect
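Enhancer read-out: after compound pinning and an initial kinetic agonist-mode read, an EC20 of TRH (10 nM final) was injected and fluo-8 calcium signal (Ex 480/Em 530) followed at 1 s/cycle for 100 cycles in TRHR-expressing cells.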
TRHR agonist = TRH receptor (human) agonism; P34981; TRHR cells, calcium flux fluo-8, FDSS agonist mode; activation, % at 2 µM; hit rate 0.18% among 360,000; also: 0% is about no effect
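Read-out: compound-evoked intracellular calcium rise in TRHR cells, fluo-8 dye, kinetic FDSS fluorescence at 1 s/cycle following a 10-cycle baseline. Cells cultured overnight before dye loading (30 min–1.5 h, RT).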
D1 potentiator = enhances dopamine response at the human D1 receptor; hit rate 0.036% among 360,000; potentiation, % at 10 µM; HEK293 TREx D1 cells, calcium flux, dopamine EC20 potentiation; P21728; in the data active = potentiation above about 30%; also: 0% is about no effect
Target sequence (P21728 whole entry, looked up): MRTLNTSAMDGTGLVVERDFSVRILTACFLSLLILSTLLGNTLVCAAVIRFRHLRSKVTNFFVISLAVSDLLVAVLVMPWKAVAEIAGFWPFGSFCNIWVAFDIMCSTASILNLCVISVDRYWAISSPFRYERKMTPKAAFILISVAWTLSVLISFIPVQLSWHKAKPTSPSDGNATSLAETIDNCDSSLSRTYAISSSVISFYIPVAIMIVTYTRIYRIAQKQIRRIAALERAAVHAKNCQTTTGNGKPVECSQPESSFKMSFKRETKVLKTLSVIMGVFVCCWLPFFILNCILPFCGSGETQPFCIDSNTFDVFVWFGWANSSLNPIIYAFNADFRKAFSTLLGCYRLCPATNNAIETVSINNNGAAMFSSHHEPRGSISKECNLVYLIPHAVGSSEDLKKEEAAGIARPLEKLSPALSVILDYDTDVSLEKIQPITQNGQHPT
D1 antagonist = antagonists of human D1 dopamine receptor | P21728 | HEK293 TREx D1 cells, calcium flux, dopamine EC80; active compounds read low | activity change, negative = inhibition, % at 10 µM | hit rate 3.2% among 360,000; in the data active = activity change below about -30%; also: % is scaled to controls: 0 for no effect and ±100 for the full control effect
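Kinetic fluorescence of a calcium dye serves as the read-out. D1-expressing Hek293 Trex cells, induced overnight at 30 C, are exposed to compound for 180 s before an EC80 dopamine addition, then read 180 s further.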
D1 ag = activates the human D1 dopamine receptor; HEK293 T-REx D1 cells, calcium flux, agonist mode; AID 504660; hit rate 1% among 360,000; activation, % at 2 µM; also: 0% is about no effect
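Tetracycline-induced HEK293 TREx D1 cells, force-coupled to calcium signalling, were dye-loaded with a no-wash calcium kit. Compound was pin-added after a 10 s baseline. Fluorescence was read kinetically at 1 cycle/s for 180 s, with calcium rises flagged as agonism.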
The depositor's hits bear a star; · = no result shown. Rule as the data show it, unless noted: active = activation above about 30%; inactive = the rest.

SMILES | TRHR enhancer | TRHR agonist | D1 potentiator | D1 antagonist | D1 ag
COc1ccc(NC(=O)c2ccc(-c3ccc(-c4noc(C)n4)cc3C)cc2)cc1N1CCN(C)CC1 | 1 | 0 | -5 | -57* | 14
CCOc1ccccc1CNS(=O)(=O)c1ccc2[nH]c(=O)ccc2c1 | 1 | 0 | 1 | -4 | 2
COC(=O)C1=C(C)N(C)C(C)=C(C(=O)OC)C1c1ccc(C(=O)OC)cc1 | 6 | 1 | -1 | -3 | 0
COc1ccc(OC)c(CNC(=O)c2ccc(Sc3ccc(C)cc3)c(N)c2)c1 | 1 | 0 | 0 | 0 | -3
COC(=O)Nc1ccc(S(=O)(=O)N2CCCc3ccccc32)cc1 | -3 | 0 | -2 | -38* | 5
CCOc1ccc(NC(=O)c2ccc(F)c(S(=O)(=O)NCc3ccc4c(c3)OCO4)c2)cc1 | 0 | -1 | 0 | -34* | 4
CCc1nc2ccc(C(=O)NCCCN3CCN(c4ccccc4F)CC3)cc2nc1CC | 2 | -1 | -8 | -32* | 2
CC(C)(C)c1ccc(C2Sc3ccccc3NC3=C2C(=O)c2ccccc23)cc1 (stereo not drawn) | -3 | 0 | -1 | -9 | -3
Cc1nnc(C)n1/N=C/c1c(O)ccc2ccccc12 | 3 | 1 | -1 | -7 | 2
O=C(Nc1ccccc1F)c1oc2ccccc2c1NC(=O)c1c(F)cccc1F | -4 | 0 | 3 | 3 | 4
Cc1ccc(S(=O)(=O)c2cn(CC(=O)Nc3ccccc3)c3cc4c(cc3c2=O)OCO4)cc1 | -7 | 2 | 3 | -8 | 2
COC(=O)c1ccc(/C=N/OCC(=O)NCc2ccc(F)cc2)cc1 | -1 | -1 | -4 | -51* | 1
CC(=O)c1cccc(NC(=O)Nc2sc3nc4n(c(=O)c3c2C)CCC(C)CC4)c1 (stereo not drawn) | 13 | 0 | -3 | 1 | 2
CCC1CN(C(=O)N2CCC(C(=O)NCCc3ccc(OC)cc3OC)CC2)c2cc(C)ccc2O1 (stereo not drawn) | 4 | 0 | 0 | 9 | 1
O=[N+]([O-])c1cc(Cl)c2cccnc2c1O | 2 | 6 | -3 | -12 | 30*
CCOC(=O)C1=C(C)NC(=O)CC1c1ccccc1 (stereo not drawn) | 40* | -1 | 3 | 0 | -1
COc1ccc(OCc2cc(C(=O)NC(C)c3csc(C)n3)no2)c(Cl)c1 (stereo not drawn) | -2 | -1 | -7 | 1 | 11
CCN1/C(=C/C=C/C=C/C=C/c2sc3ccccc3[n+]2CC)Sc2ccccc21 | 32* | 1 | 2 | 0 | 0
CC(=O)Nc1ccc(NC(=O)C2CC(=O)N(Cc3ccco3)C2)cc1 (stereo not drawn) | -7 | 0 | -5 | 3 | 13
Cc1ccc(-c2c(C(=O)N/N=C/c3cccs3)nnn2-c2nonc2N)cc1 | 23 | 9 | 20 | 42 | 76*
COc1cccc(NC(=O)c2ccccc2-c2nc(-c3ccc(Cl)cc3)no2)c1 | -1 | -1 | 3 | -33* | 7
Cc1cc(C)n2ncc(C(=O)O)c2n1 | 1 | 0 | -3 | -46* | -1
Cc1c(C(=O)N2CCCC2)oc2c1-c1nn(CC(=O)NCCCN3CCCCC3)cc1CC2 | 1 | 0 | 4 | -31* | 3
O=[N+]([O-])c1ccc(N/N=C/c2c[nH]c3ccccc23)c(S(=O)(=O)Nc2ccc(Cl)cc2)c1 | 11 | 16 | -7 | -25 | 45*
COc1cccc(CNC(=O)COC(=O)c2nc(Cl)c(Cl)c(Cl)c2Cl)c1 | -3 | 1 | -2 | -27 | 7
SMILES | TRHR enhancer | TRHR agonist | D1 potentiator | D1 antagonist | D1 ag
COc1cccc(Oc2ccc(S(=O)(=O)N3CCCC3)cc2[N+](=O)[O-])c1 | 32* | -1 | -4 | -7 | 18
Cc1ccc(Sc2ccc(N3CCC(C(=O)Nc4cc(C)cc(C)c4)CC3)nn2)cc1 | 12 | 0 | 6 | -48* | -1
O=C(CSc1nc(-c2ccccc2)[nH]c1-c1ccccc1)Nc1ccc2c(c1)OCO2 | -5 | -1 | -5 | -30* | 3
CCOc1ccc(C(=O)NCCn2cc(SCC(=O)NCCc3ccc(OC)c(OC)c3)c3ccccc32)cc1 | -20 | -2 | -4 | -1 | 2
Cc1ccc(NC(=O)COc2ccccc2C#N)cc1S(=O)(=O)N1CCCCCC1 | -12 | 1 | -5 | 9 | 2
Cc1ccc(Nc2nc(-c3ccccc3)nc3ccccc23)cc1 | -6 | 0 | -4 | -30* | 1
COc1cccc(-c2nc(S(=O)(=O)c3ccc(C)cc3)c(N3CCCCC3)o2)c1 | -3 | 0 | -2 | -10 | 5
O=C(c1ccc(Cl)cc1)C1CCCN(Cc2cccn2-c2cccnc2)C1 (stereo not drawn) | 33* | 0 | -6 | 6 | 0
COc1cc(-c2nnc(COC(=O)c3ccc(C)o3)o2)cc(OC)c1OC | 3 | 0 | -2 | -7 | 1
CCOC(=O)c1cc(CC)sc1/N=C/C1C(=O)CC(C)(C)CC1=O | -3 | -1 | -1 | -49* | 1
O=C(CN(C(=O)CNS(=O)(=O)c1ccc(F)cc1)c1ccc(F)cc1)NCc1ccco1 | 9 | 0 | -6 | -32* | 25
Cc1cc(NC(=O)Nc2cccc([N+](=O)[O-])c2)no1 | -2 | 0 | -1 | 5 | 10
COc1cc(/C=C/C(=O)c2ccc3c(c2)OCO3)cc(Cl)c1O | 22 | 197* | · | -22 | 246*
COn1c(-c2ccccc2)nc2ccc(Cl)cc21 | 4 | 0 | -7 | -65* | 3
Cc1cc(C)c(NC(=O)CSc2ncc(S(=O)(=O)c3ccc(C(C)(C)C)cc3)c(=O)[nH]2)c(C)c1 | -8 | 0 | 1 | -7 | 14
CCSc1ncc(Cl)c(C(=O)Nc2ccc(S(=O)(=O)N3CCCCC3)cc2)n1 | -10 | 1 | -3 | -11 | 5
COc1cc(OC)cc(C(=O)Nc2ccc3nc(N4CCCCC4)cc(C)c3c2)c1 | 5 | 0 | 5 | -46* | -1
CC1CCC(NC(=O)c2ccc(CS(=O)(=O)c3cccc(C(F)(F)F)c3)o2)CC1 (stereo not drawn) | -13 | 1 | -2 | -5 | 17
CS(=O)(=O)N1CCC(N2CCN(Cc3ccccc3)C(=O)C2=O)CC1 | -7 | 0 | -1 | 0 | 3
Cc1ccc(OC(=O)C2c3ccccc3Oc3ccccc32)cc1C | 3 | 0 | -4 | -12 | 32*
COc1ccc(N2CCN(C(CNS(=O)(=O)c3c(C)cc(C)cc3C)c3ccco3)CC2)cc1 (stereo not drawn) | 4 | 0 | -5 | · | 5
CC(C)/C=N/Nc1nc(-c2ccc(Br)cc2)cs1 | 2 | 0 | -2 | -46* | 0
Nc1c(C(=O)Nc2ccc(Cl)c(C(F)(F)F)c2)sc2nc(-c3ccncc3)ccc12 | 1 | 6 | -2 | -1 | 8

Screens: PubChem, National Center for Advancing Translational Sciences (NCATS)
